Unmarked numbers belong to inactive results. Activity calls are given as the source filed them. Cut-off read from the data, not from the text of the source: active = log2 fold change growth below about -1.8; inactive = the rest.
assay: anthelmintic activity against nematode growth – whole organism, log2 fold change (AID 1259336);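 note: growth scored by imaging after five days at 20 °C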; conditions: C. elegans growth, anthelmintic screen; active compounds read low

| Compound | log2 fold change growth |
| --- | --- |
| C[C@H]1COc2c(N3CCN(C)CC3)c(F)cc3c(=O)c(C(=O)O)cn1c23 | 0.473 |
| O=C(NCc1nnc2n1CCCCC2)c1ccc(-c2ccc(F)cc2)o1 | 0.174 |
| N=C(N)c1ccc(OCCCCCOc2ccc(C(=N)N)cc2)cc1 | 0.291 |
| COc1cccc(CC(=O)N2CCC(n3c(C)nc4ccc(F)cc43)CC2)c1 | 0.116 |
| CC(C)[C@@H](C(=O)Nc1ccc(S(=O)(=O)N(C)C)cc1)c1ccc(Cl)cc1 | -5.06 (active) |
| O=C(N[C@H](Cc1ccccc1)C(=O)Nc1ccccc1N1CCOCC1)c1cccs1 | 0.306 |
| O=C(c1n[nH]c2c1CCCC2)N1CCN(Cc2ccc3c(c2)OCO3)CC1 | 0.387 |
| CCOc1ccc(-c2nc(CNCCc3ccc(F)cc3)cs2)cc1 | 0.153 |
| Cc1cc(OCC(=O)NCc2ccccc2)c2cc(Br)ccc2n1 | 0.232 |
| C[C@H](c1ccc2c(c1)CCCC2)N(C)c1ncc2c(N)nc(N)nc2n1 | 0.0756 |
| CNC(=O)CNc1nc(-c2ccccn2)nc2scc(-c3ccccc3)c12 | 0.152 |
| Cc1nc2ccccn2c1C(=O)NCc1ccc(Cl)cc1 | 0.244 |
| CO[C@@H](C(=O)N1Cc2[nH]nc(NC(=O)c3ccc(N4CCN(C)CC4)cc3)c2C1)c1ccccc1 | 0.339 |
| CCCNC(=O)N1CCC2(CC1)CC(=O)c1cc(C)ccc1O2 | -0.181 |
| COc1cccc(OC)c1C(=O)Nc1ccc(Cl)c(-c2nc3ccccc3s2)c1 | -0.202 |
| C[C@@H](c1cc(Cl)cc(Cl)c1)N(C)c1ncc2c(N)nc(N)nc2n1 | -0.371 |
| CCOC(=O)NC(=O)c1ccsc1NC(=O)c1nc2ccccc2s1 | -3.88 |
| C[C@H](C(N)=O)N1CCCC[C@@H]1c1ccc(OCc2cccc(F)c2)cc1 | -0.0568 |
| CCCCOC(=O)Nc1cc2[nH]c(C3CCCCC3)nc2cc1N1CCCC1 | -0.373 |
| CC(=O)N1CCN(c2ccc(Oc3ccc(Cl)cc3O)cc2)CC1 | 0.423 |

| Compound | log2 fold change growth |
| --- | --- |
| CCOc1ccc(OCC(=O)Nc2cc(C)cc(C)c2)cc1 | -0.0899 |
| COc1ccc(N(CCc2cccc(C)n2)C(C)=O)cc1 | 0.0749 |
| Cc1cnc(N2CCN[C@@H](Cc3ccccc3)C2)nc1Oc1ccc(-n2ccnc2)cc1 | 0.245 |
| CN1CCC(NCc2cccc(-c3ccc(S(=O)(=O)NCc4ccccc4)cc3)c2)CC1 | 0.364 |
| Cc1cc(OCC(=O)Nc2ccc(C(C)C)cc2)n(C)c(=O)c1C#N | 0.363 |
| c1ccc(Oc2ccc(-c3cc(CN4CCOCC4)[nH]n3)cc2)cc1 | 0.284 |
| CCOc1ccccc1C(=O)Nc1cccc(-c2nc3ncccn3c2C)c1 | -0.256 |
| Brc1c(-c2ccc3c(c2)OCO3)nc2ncccn12 | 0.0304 |
| O=C(NCCN1CCCC1)c1cc(NCCCCN2CCC(F)(F)CC2)nc2ccc(Cl)cc12 | 0.489 |
| CN1CCN(S(=O)(=O)c2ccc(-c3ccc4c(Nc5ncc(Cl)cn5)ccnc4c3)cc2)CC1 | 0.346 |
| CCCCN(CCCC)c1c(C#N)cc(S(=O)(=O)Nc2ccccc2)cc1C#N | -0.631 |
| N#CCN(CCCCN1CCN(c2ccc(F)cc2)CC1)C(=O)OCc1ccccc1 | 0.194 |
| N#Cc1ccc(-c2ccc(OCC(N)=O)cc2)cc1 | -0.349 |
| COc1ccc(-c2onc(C(F)(F)F)c2-c2ccc(Cl)cc2)c(O)c1 | 0.102 |
| COc1ccc(C2=NCCN2)cc1-c1cn(-c2cccc(C3=NCCN3)c2)nn1 | 0.077 |
| CC(C)(C)c1cnc(NC(=O)c2ccccc2O)s1 | 0.155 |
| CN1CCN(c2nccc3[nH]c(-c4cccc(F)c4)cc23)CC1 | -0.0356 |
| O=C(NCCN1CCCC1)c1cc(NCCN2CCOCC2)nc2ccc(Cl)cc12 | 0.29 |
| Nc1nc2ccc(-c3cncc(Oc4ccc(F)cc4)c3)cc2[nH]1 | 0.264 |

Reference: PubChem BioAssay AID1259336 (Sattelle Laboratory, UCL Respiratory, Division of Medicine, …, 2017)
